This note sets out measurements from PubChem BioAssay (NCI).

Compounds without any hit were thinned out: in the full panel of roughly 83,000, 20% have a hit.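 How to read the values: 0–100, growth inhibition (40 = 60% inhibited); 0, no net growth; -100 to 0, cell death (-40 = 40% of starting cells died; -100 = all dead).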 The source made the active and inactive calls.

The assay has as its system PC-3 prostate. Kind of assay: NCI-60 one-dose screen, 48 h (100 = growth as untreated, 0 = no growth, -100 = all killed). As to conditions: 10 µM unless noted. As for the experimental part: Growth inhibition of the PC-3 human tumor cell line is measured as a screen for anti-cancer activity. Cells are grown in 96 well plates and exposed to the test compound for 48 hours. Compounds are tested at a single concentration, which is 10^-5 M for most compounds. The reported endpoint is percent growth (GI% or GIPRCNT), where numbers from 0 - 100% represent growth inhibition, and numbers from -100% - 0 represent cell death. For example, a value of 40 represents 60% growth inhibition. A value of 0 means no net growth occurred over the course of the experiment. A value of -40 indicates 40% of cells at the beginning of the experiment died by the end of the experiment. A value of -100 means all cells are dead at the end of the experiment.
NCI-60 Human Tumor Cell Lines Screen was performed using the standard one-dose NCI protocol, which is described in more detail at https://dtp.cancer.gov/discovery_development/nci-60/default.htm.
Compounds with GIPRCNT values below 10 were considered active. Activity score was based on GIPRCNT using the following formula: […]
Score is 0 for GIPRCNT values of 100 or above, 50 for GIPRCNT values of 0, and 100 for GIPRCNT values of -100.
Regarding `NNc1ncccn1`, the growth is 106% (inactive).

For `CCNC(=O)Oc1ccc[nH]c1=O`, the growth is 96.5% (inactive).

As to `CC1(c2ccccc2)CO1` (stereo not given), the growth was 104% (inactive).

Take `Cc1nc(C)c(C(=O)O)cc1C(=O)O`: the growth was 99.7% (inactive).

In the case of `CCC1CCC(C)NC1` (stereo not given), the growth was 94.2% (inactive).

In the case of `CCOC(=O)c1c[nH][nH]c1=O`, the growth is 108% (inactive).

Consider `CCOC(=O)CO`, for which the growth is 101% (inactive).

Regarding `CC(=O)NC(CCc1ccc(Cl)c(Cl)c1)c1cccc(O)c(=O)c1` (stereo not given), the growth is 38.9% (inactive).

Take `COC1OC(COC(C)=O)C(OC(C)=O)C(OC(C)=O)C1OC(C)=O` (stereo not given): the growth is 87.2% (inactive).

With `CCOC(=O)CNC(=O)Sc1ccc(C(C)(C)C)cc1`, the growth is 106% (inactive).

For `S=C=Nc1ccc2ccccc2c1`, the growth is 102% (inactive).

On to `COc1ccc(Br)c2c1C(=O)CC2`, for which the growth was 96.6% (inactive).

On to `NC(=S)N/N=C/c1ccc(OC(=O)COc2ccccc2)cn1`, for which the growth was 63.9% (inactive).

`CC(=O)c1cccc(O)c1`: the growth was 106% (inactive).

Take `N#C/C(=C\c1ccc(C#N)cc1)C(=O)c1ccccc1`: the growth is 87.6% (inactive).

`CC(=O)O[C@H]1CC[C@]2(C)C3=C(C(=O)C[C@H]2C1(C)C)[C@]1(C)CC[C@H]([C@H](C)CCC(=O)O)[C@@]1(C)CC3=O`: the growth is 92.4% (inactive).

Consider `C/C(=N\O)c1ccccn1`, for which the growth was 94.3% (inactive).

In the case of `COc1cc(CC#N)c([N+](=O)[O-])cc1OC`, the growth is 101% (inactive).

As to `CCOC(=O)c1ccc(C(C)(C)C)cc1`, the growth was 105% (inactive).

As to `COC1(OC)C2(Cl)C(Cl)=C(Cl)C1(Cl)C1COCC12` (stereo not given), the growth is 97.6% (inactive).

In the case of `Nc1cc(N)ncn1`, the growth was 97.7% (inactive).

Turning to `O=C(O)CSCC(=O)Nc1cc(C(F)(F)F)ccc1Cl`, the growth is 102% (inactive).

`FC(F)(F)c1cc(NC2=NCCN=C(Nc3cc(C(F)(F)F)cc(C(F)(F)F)c3)SS2)cc(C(F)(F)F)c1`: the growth is 17.1% (inactive).

Take `COc1nc(Nc2cccc(C(F)(F)F)c2)nc(OC)n1`: the growth was 98.7% (inactive).

As for `NNc1ncnc2c1ncn2C1OC(CO)C(O)C1O` (stereo not given), the growth was 32.3% (inactive).

`COc1ccc2c(Cl)cc(NC(=O)Nc3c(C)cccc3C)nc2c1`: the growth is 72.4% (inactive).

With `Cc1ccc(NC(=O)c2ccccc2Cl)cc1`, the growth was 89.6% (inactive).

With `COc1ccc(C(=O)C(=O)c2ccccc2)cc1`, the growth was 104% (inactive).

On to `CCCC(=O)CC(=O)c1ccccc1`, for which the growth is 94.7% (inactive).

Turning to `CC(c1ccccc1)N(C)C` (stereo not given), the growth was 88.6% (inactive).

As for `Cc1cccc(-[n+]2noc(N)n2)c1`, the growth was 60.3% (inactive).

Regarding `O=C(O)Cc1cccc2ccccc12`, the growth was 106% (inactive).

As for `CNc1ccccc1C(N)=O`, the growth was 116% (inactive).

Consider `Cc1ccc(/C=N/NC(N)=S)s1`, for which the growth was 92.2% (inactive).

On to `CC(=O)c1ccc(C)cc1`, for which the growth is 106% (inactive).

Regarding `Nc1nc2nnc(-c3ccccc3)c(-c3ccccc3)n2n1`, the growth was 86.5% (inactive).

In the case of `COc1cccc(C(=O)O)c1OC`, the growth was 96.3% (inactive).

Take `NNC(=O)c1ccccc1N`: the growth is 101% (inactive).

As to `O=C1NCC2CCCC1C2` (stereo not given), the growth is 114% (inactive).

For the molecule `O=C(O)CC1=CCCCC1`, the growth is 96% (inactive).
